From PubChem BioAssay AID1159580 (chemical genetic matrix, 2015)
Several values for one entry are separate records, joined by “and”; a condition that tells them apart may be missing. Identical values can stand only once. Out of some 5,500 compounds screened, about 2,000 (36%) were called active. Inconclusive results (about 18%) are left out. Rule as the data show it: active = normalized growth mostly below about 0.91 (no sharp cut-off); inconclusive = no clear call, values can overlap the other calls; inactive = mostly above about 0.92. Some of the results follow.

Assay: chemical genetic growth profiling, strain panel (AID 1159580);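 also: tested at 20 µM; growth read once vehicle control cultures reached saturation at 30 °C; 1 = growth at the plate median or of vehicle wells; lower values mean less growth of the strain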
Conditions: S. cerevisiae deletion strains, growth OD

Measured: normalized growth

COc1cc2c(cc1OC)-c1cc3ccc(OC)c(OC)c3c[n+]1CC2
inactive: locus YAL013W, strain DEP1, stronger effect = lower value 0.993 | locus YAL021C, strain ccr4, stronger effect = lower value 0.988 | locus YAL026C, strain drs2, stronger effect = lower value 0.987 | locus YAL030W, strain snc1, stronger effect = lower value 0.988 | locus YBL061C, strain skt5, stronger effect = lower value 0.988 | locus YBR009C, strain hhf1, stronger effect = lower value 0.984 | locus YBR021W, strain FUR4, stronger effect = lower value 0.977 and 1.02 | locus YBR023C, strain chs3, stronger effect = lower value 0.983 | locus YBR171W, strain sec66, stronger effect = lower value 0.971 | locus YBR229C, strain ROT2, stronger effect = lower value 0.979 and 1 | locus YBR231C, strain swc5, stronger effect = lower value 0.981 | locus YBR279W, strain paf1, stronger effect = lower value 0.979 | locus YCL011C, strain gbp2, stronger effect = lower value 0.991 | locus YCL016C, strain dcc1, stronger effect = lower value 0.978 | locus YCL029C, strain bik1, stronger effect = lower value 0.991 and 1.01 | locus YCL061C, strain MRC1, stronger effect = lower value 0.989 | locus YCL069W, strain vba3, stronger effect = lower value 0.988 | locus YCR088W, strain abp1, stronger effect = lower value 0.98 | locus YDL005C, strain med2, stronger effect = lower value 0.975 | locus YDL035C, strain GPR1, stronger effect = lower value 1.1 and 0.985 | locus YDL040C, strain nat1, stronger effect = lower value 0.988 | locus YDL074C, strain BRE1, stronger effect = lower value 1.05 and 1.02 | locus YDL101C, strain DUN1, stronger effect = lower value 0.982 and 1.03 | locus YDL134C, strain PPH21, stronger effect = lower value 0.989 and 0.983 | locus YDL185W, strain tfp1, stronger effect = lower value 0.988 and 1.03 | locus YDL192W, strain arf1, stronger effect = lower value 0.991 and 1.01 | locus YDR001C, strain nth1, stronger effect = lower value 0.982 | locus YDR069C, strain doa4, stronger effect = lower value 0.976 | locus YDR101C, strain arx1, stronger effect = lower value 0.985 and 1.02 | locus YDR137W, strain rgp1, stronger effect = lower value 0.97 | locus YDR150W, strain NUM1, stronger effect = lower value 0.992 and 1.01 | locus YDR159W, strain sac3, stronger effect = lower value 0.999 | locus YDR162C, strain NBP2, stronger effect = lower value 1.01 and 1 | locus YDR195W, strain ref2 0.921 | locus YDR297W, strain sur2, stronger effect = lower value 0.984 | locus YDR318W, strain mcm21, stronger effect = lower value 0.987 and 1.01 | locus YDR334W, strain swr1, stronger effect = lower value 0.986 | locus YDR335W, strain msn5, stronger effect = lower value 0.99 | locus YDR388W, stronger effect = lower value 0.99 and 1.02 | locus YDR392W, strain spt3, stronger effect = lower value 1.01 | locus YDR502C, strain sam2, stronger effect = lower value 0.985 and 1.01 | locus YEL003W, strain gim4, stronger effect = lower value 0.99 | locus YEL037C, strain rad23, stronger effect = lower value 0.987 | locus YEL061C, strain CIN8 (second series), stronger effect = lower value 0.967 | locus YEL061C, strain CIN8, stronger effect = lower value 0.99 and 1.01 | locus YER015W, strain faa2, stronger effect = lower value 0.989 | locus YER016W, strain bim1, stronger effect = lower value 0.987 | locus YER110C, stronger effect = lower value 0.983 and 1.02 | locus YER111C, strain swi4, stronger effect = lower value 0.97 | locus YER155C, strain BEM2 (second series), stronger effect = lower value 0.909 | locus YER155C, strain BEM2, stronger effect = lower value 0.994 and 1.01 | locus YER167W, strain BCK2, stronger effect = lower value 0.977 and 0.997 | locus YFR010W, strain ubp6, stronger effect = lower value 0.969 | locus YGL078C, strain dbp3, stronger effect = lower value 0.991 and 1.01 | locus YGL086W, strain mad1, stronger effect = lower value 0.952 and 0.998 | locus YGL167C, strain pmr1, stronger effect = lower value 0.981 | locus YGL173C, strain kem1, stronger effect = lower value 0.98 | locus YGL227W, strain vid30, stronger effect = lower value 0.974 | locus YGL240W, strain doc1, stronger effect = lower value 0.969 | locus YGL248W, strain PDE1, stronger effect = lower value 0.983 and 1.02 | locus YGL253W, strain hxk2, stronger effect = lower value 0.996 | locus YGR078C, strain PAC10, stronger effect = lower value 1.01 | locus YGR135W, strain pre9, stronger effect = lower value 1 and 1.01 | locus YGR229C, strain SMI1, stronger effect = lower value 1.02 | locus YGR252W, strain gcn5, stronger effect = lower value 0.952 and 1.02 | locus YHR013C, strain ard1, stronger effect = lower value 0.966 | locus YHR027C, strain rpn1, stronger effect = lower value 0.975 | locus YHR030C, strain SLT2, stronger effect = lower value 0.989 and 1.04 and 1 | locus YHR079C, strain IRE1 (second series), stronger effect = lower value 0.991 and 1.02 | locus YHR079C, strain IRE1, stronger effect = lower value 1.03 | locus YHR094C, strain hxt1, stronger effect = lower value 0.991 and 1.02 | locus YHR129C, strain ARP1, stronger effect = lower value 0.987 and 1.01 | locus YHR142W, strain chs7, stronger effect = lower value 1.02 | locus YHR200W, strain rpn10, stronger effect = lower value 0.987 and 1 | locus YIL066C, strain RNR3, stronger effect = lower value 0.973 and 0.985 | locus YIL073C, strain SPO22, stronger effect = lower value 0.95 and 1.04 | locus YIL125W, strain kgd1, stronger effect = lower value 0.996 and 1.01 | locus YIR030C, strain dcg1, stronger effect = lower value 0.989 and 1.01 | locus YJL092W, strain hpr5, stronger effect = lower value 0.979 | locus YJL095W, strain BCK1 (second series), stronger effect = lower value 0.973 | locus YJL095W, strain BCK1, stronger effect = lower value 1 and 1.02 and 1.05 | locus YJL115W, strain asf1, stronger effect = lower value 0.975 | locus YJL129C, strain trk1, stronger effect = lower value 0.96 | locus YJL134W, strain LCB3, stronger effect = lower value 0.97 and 1 | locus YJL154C, strain vps35, stronger effect = lower value 0.98 | locus YJL164C, strain tpk1, stronger effect = lower value 0.98 | locus YJL166W, strain qcr8, stronger effect = lower value 0.974 | locus YJL168C, strain set2, stronger effect = lower value 0.989 and 1.02 | locus YJL187C, strain SWE1 (second series), stronger effect = lower value 0.997 and 1.05 | locus YJR043C, strain POL32, stronger effect = lower value 0.998 and 0.991 | locus YJR066W, strain TOR1, stronger effect = lower value 0.965
